The source of these data is PubChem BioAssay AID624483 (NMMLSC, 2012).

About 11,000 (3.1%) of roughly 360,000 compounds were called active. About 2% were inconclusive and are not listed. Only a selection was taken, and actives are over-represented in it overall. Values without a mark were called inactive. Cut-off read from the data, not from the text of the source: active = fluorescence intensity above about 16000; inconclusive = no clear call, values can overlap the other calls; inactive = below that.

A short description of the assay: counter-screen for toxin protease inhibitors: compound fluorescence, primary screen, artefact control for toxin protease inhibitor project, biochemical, multiplex microsphere, HTS (AID 624483). The settings on record: compound autofluorescence counterscreen, microsphere flow cytometry; hits give high values. For orientation: The purpose of a counterscreen is to sort out artefacts and off-target activity.
Regarding `C=CCN(CC=C)S(=O)(=O)c1ccc(C(=O)Nc2nc3c(s2)CCc2ccccc2-3)cc1`, the fluorescence intensity was 11000.
As to `CCOC(=O)C1=CC[C@@H](c2ccccc2)N(S(=O)(=O)c2ccc(C)cc2)[C@H]1c1ccc(CC)cc1`, the fluorescence intensity is 5350.
On to `CC1(C(=O)NCc2ccc3c(c2)OCO3)CCN1CCc1ccccc1` (stereo not given), for which the fluorescence intensity is 3940.
Regarding `O=C(COC(=O)c1ccc(F)c(S(=O)(=O)N2CCOCC2)c1)NCc1ccc2c(c1)OCO2`, the fluorescence intensity was 3750.
As to `COc1ccc(N2CCN(C(=O)CCc3nc(-c4ccc(C)cc4)no3)CC2)cc1`, the fluorescence intensity was 3440.
Regarding `O=C(NCC12CC3CC(C1)CC(CNC(=O)N1CCCC1)(C3)C2)N1CCCC1`, the fluorescence intensity was 16800 (active).
As for `CCN(CC)C(=O)CSc1nnc(-c2cnccn2)n1-c1ccc(C)cc1`, the fluorescence intensity was 23200 (active).
The figure for `CCCc1cc(=O)oc2c(C)c(OCC(=O)Nc3ccccn3)ccc12` is 4420; for `CCCCNC(=O)CSc1nccn1Cc1ccccc1` it is 8790.
For `Cn1cccc1C1(C(F)(F)F)NCCNC1=O` (stereo not given), the fluorescence intensity is 20400 (active).
Take `OC(c1ccccc1)(c1ccccc1)C1CCN(CCCOc2ccccc2)CC1`: the fluorescence intensity was 6640.
Under `Nc1c(C(=O)OCC(=O)Nc2ccc(OC(F)F)cc2)[nH]c(=O)[nH]c1=O` stands 3380; under `CCN(CC)CCCC(C)n1c2nc(=O)[nH]c(=O)c-2nc2cc(Cl)ccc21` (stereo not given), 3960; under `O=[N+]([O-])c1ccc(NCCCN2CCOCC2)c(Cl)c1`, 22800 (active).
The figure for `Nc1nnc(SCn2nnc3ccccc3c2=O)s1` is 4300.
Under `O=C(Nc1ccccc1)c1ccccc1Br` stands 3570; under `CCCNC(=O)c1cc(C2CCCCN2S(=O)(=O)c2ccc(C#N)cc2)on1` (stereo not given), 3490; under `C=CCC[C@@H](CCCCC)OC(=O)/C=C/[C@@H](O)[C@H](O)C[C@H](O)CC=C`, 6190.
Consider `O=C(c1ccc(F)cc1)N1CCC(C(=O)N2CCN(S(=O)(=O)c3ccccc3Br)CC2)CC1`, for which the fluorescence intensity was 6500.
Regarding `CCOC(=O)N1CCC(C(N)=O)CC1`, the fluorescence intensity is 4320.
Under `Cc1cccc(C)c1Cn1c(C)c(C(=O)NCc2cccc(Cl)c2)sc1=O` stands 4280; under `O=C(Nc1ccccn1)C1CCN(S(=O)(=O)c2ccc3c(c2)OCCO3)CC1`, 4090.
Consider `CCc1nc2c(OCc3ccc(C(F)(F)F)cc3)cccn2c1N(C)C(=O)CC(C)C`, for which the fluorescence intensity was 3820.
Under `O=C(CCl)Nc1ccc(Sc2ccc(NC(=O)CCl)cc2)cc1` stands 4330.
For `O=c1c([N+](=O)[O-])cc(C(F)(F)F)cn1Cc1cccc(Cl)c1`, the fluorescence intensity is 22600 (active).
As for `C=C(C)c1cccc(C(C)(C)NC(=O)NC2CCCC2)c1`, the fluorescence intensity is 9090.
Under `CCC(C)[C@H](NC(=O)N1c2ccccc2NC(=O)[C@@H]1C(C)C)C(=O)N[C@@H](Cc1ccccc1)C(=O)O` (stereo not given in full) stands 3920.
With `C#CCN(C[C@H]1[C@H](OC(=O)NC2CCCC2)[C@H](OC(=O)NC2CCCC2)C[C@H]2C(=O)N(c3ccccc3)C(=O)[C@@H]12)S(=O)(=O)c1ccc(C)cc1`, the fluorescence intensity is 3750.
For `C=CCn1c(COc2ccccc2F)nnc1SCC(=O)N1CC(=O)Nc2ccccc21`, the fluorescence intensity is 19900 (active).
For `O=C(CN1C(=O)NC(Cc2ccccc2)(Cc2ccccc2)C1=O)NCC1CCCCC1`, the fluorescence intensity is 20200 (active).
Consider `Cc1ccc(S(=O)(=O)NCC(=O)N(CC(=O)NC2CCCCC2)Cc2ccco2)cc1`, for which the fluorescence intensity is 3490.
For the molecule `O=C(Cc1csc(Nc2nc(=S)[nH]c3ccccc23)n1)NCCCN1CCN(c2cccc(Cl)c2)CC1`, the fluorescence intensity is 4240.
Consider `COc1ccc(CN2CCN(Cc3ccc(OC)c(OC)c3OC)CC2)cc1`, for which the fluorescence intensity is 3740.
Consider `CCn1c(CSc2ncccn2)nnc1SCC(=O)N1c2ccccc2CC1C` (stereo not given), for which the fluorescence intensity was 23500 (active).
With `CCOC(=O)C1=CC[C@@H](c2ccncc2)N(S(=O)(=O)c2ccc(C)cc2)C1`, the fluorescence intensity is 6280.
As to `CS(=O)(=O)N(Cc1ccc(Cl)cc1)c1ccc(C(=O)NCCSCc2ccco2)cc1`, the fluorescence intensity is 10900.
The figure for `CC(Sc1ccccc1F)C(=O)Nc1cccc(S(=O)(=O)N2CCOCC2)c1` (stereo not given) is 4000.
Under `CCc1c(O)nc(SCC(=O)Nc2ccccc2)n(C(C)CC)c1=O` (stereo not given) stands 9640; under `COC(=O)c1cc(OC)c(OC)cc1NC(=O)CSc1ccc(C)cc1`, 25800 (active); under `CC(C)NC(=O)N1Cc2cc(C(=O)NCC(F)(F)F)nc(-c3cccc(-c4cc5ccccc5o4)c3)c2[C@@H]1CCO`, 6410.
`CCOc1ccc(OCC)c(NC(=O)CCS(=O)(=O)c2ccc(C)cc2)c1`: the fluorescence intensity was 3840.
`CCN1CCN(CCCCOc2ccccc2F)CC1`: the fluorescence intensity is 9580.
On to `Cc1occc1C(=O)NC1CCCN(Cc2ccc(CC(C)C)cc2)C1` (stereo not given), for which the fluorescence intensity was 7560.
The figure for `COc1ccc(C(=O)Nc2nc(-c3ccc(S(=O)(=O)N4CCOCC4)cc3)cs2)cc1` is 20400 (active); for `COc1cc(C2NC(=O)NC(c3ccccc3)=C2C(C)=O)c(Br)cc1OCC(N)=O` (stereo not given) it is 3130; for `O=C(CNC(=O)COc1ccccc1)NCCc1ccccn1` it is 3410.
For `CC(OC(=O)CNC(=O)c1ccco1)C(=O)Nc1ccc(Cl)cn1` (stereo not given), the fluorescence intensity is 4920.
Regarding `Cc1noc(C)c1C(=O)NCC1COc2ccccc2O1` (stereo not given), the fluorescence intensity was 6410.
Under `CNc1cnc(-c2cc(OC)c(OC)c(OC)c2)cn1` stands 3800; under `CC1(C(=O)NS(=O)(=O)Cc2cccc(Cl)c2)CCN1C(=O)Cc1ccc(Cl)cc1Cl` (stereo not given), 3610; under `c1ccc(C[C@H]2CNCCN2CCC23CC4CC(CC(C4)C2)C3)cc1`, 3210.
Take `COc1ccccc1-n1cnc2cc(NS(=O)(=O)c3ccccc3)ccc21`: the fluorescence intensity is 3550.
Consider `COC(=O)C1(C(=O)OC)C/C=C\CN(S(=O)(=O)c2ccccc2[N+](=O)[O-])CCC1`, for which the fluorescence intensity is 5420.
As for `COc1cc(C2C(C(=O)Nc3ccccc3OC)=C(C)Nc3ncnn32)ccc1O` (stereo not given), the fluorescence intensity is 6420.
With `Cn1ncc2c(Nc3cccc4ccccc34)ncnc21`, the fluorescence intensity is 3210.
As to `COc1ccc(CCn2c(NCCCN3CCOCC3)nc3c2c(=O)[nH]c(=O)n3C)cc1`, the fluorescence intensity was 4180.
For `O=C(CN(CC1CCCO1)C(=O)CNS(=O)(=O)c1ccccc1)NCc1ccccc1` (stereo not given), the fluorescence intensity was 4900.
Take `CCCCOCCCNC(=O)C[C@@H]1C[C@@]2(C(=O)OC)CCCCC=C2N(CCC2=CCCCC2)C1=O`: the fluorescence intensity is 6000.
In the case of `Cc1cccc2cc(CN(Cc3nnnn3Cc3ccccc3)C3CCCC3)c(=O)[nH]c12`, the fluorescence intensity is 7870.
As for `Cc1c(NC(=O)c2coc(=O)c(Br)c2)c(=O)n(-c2ccccc2)n1C`, the fluorescence intensity is 2950.
